# From PubChem BioAssay (Tox21)
# Results filed as inconclusive are left out. The source made the active and inactive calls. The call rests on the fitted dose curve.
# Target: 5-hydroxytryptamine receptor 2A (Homo sapiens) (UniProt P28223)
# Assay: 5-hydroxytryptamine receptor 2A (HTR2A) small molecule antagonists, cell-based qHTS assay (AID 1963586); further: nearly all actives have a fitted effect of over 45% in size
# Conditions: HTR2A-CHO cells, DOI-induced calcium flux, fluorescence; series mostly up to 61.5 µM; activity, negative = inhibition: at the top concentration
# Description: National Center for Advancing Translational Sciences [NCATS]
# Division of Preclinical Innovation [DPI]
# U.S. Environmental Protection Agency [EPA]
# National Institutes of Environmental Health Sciences [NIEHS]
# National Toxicology Program [NTP]
# U.S. Food and Drug Administration [FDA]
# The HTR2A receptor is a subtype of the 5-HT2 receptor that belongs to the serotonin receptor family and is a G protein-coupled receptor (GPCR). The HTR2A-CHO cell line stably expressing human 5-hydroxytryptamine receptor 2A (HTR2A) can be used for screening antagonists of interactions between 5-HT2 and its ligands. The HTR2A-CHO calcium flux assay is a homogeneous fluorescence-based assay for detecting the intracellular calcium level using FDSS kinetic plate reader system.
# Tox21 Assay Protocol Summary:
# HTR2A-CHO cells were dispensed at 2000 cells/3uL/well in 1536-well black-clear bottom plates using a Multidrop Dispenser. After the assay plates were incubated at a 37 C/5% CO2 incubator for 18 h, 3 uL of Dye Loading Buffer was transferred to the assay plate by a Flying Reagent Dispenser. The assay plates were incubated at 37 C for 1h. For antagonist mode, 23 nL of compounds dissolved in DMSO, positive controls or DMSO only was transferred to the assay plate by a pin tool. After 5 min incubation at room temperature, 1.5 uL of 4-Iodo-2,5-dimethoxy-alpha-methylbenzeneethanamine hydrochloride (DOI) at 4nM was added to each well. The fluorescence intensity in the plates was measured using FDSS 7000EX kinetic plate reader for 3 min at 1 sec intervals.
# On the % scale 0 is the no-effect control and ±100 the full control effect; potency means the concentration at half of the fitted maximal effect.
# Sequence of 5-hydroxytryptamine receptor 2A (Homo sapiens) (P28223 whole entry, looked up): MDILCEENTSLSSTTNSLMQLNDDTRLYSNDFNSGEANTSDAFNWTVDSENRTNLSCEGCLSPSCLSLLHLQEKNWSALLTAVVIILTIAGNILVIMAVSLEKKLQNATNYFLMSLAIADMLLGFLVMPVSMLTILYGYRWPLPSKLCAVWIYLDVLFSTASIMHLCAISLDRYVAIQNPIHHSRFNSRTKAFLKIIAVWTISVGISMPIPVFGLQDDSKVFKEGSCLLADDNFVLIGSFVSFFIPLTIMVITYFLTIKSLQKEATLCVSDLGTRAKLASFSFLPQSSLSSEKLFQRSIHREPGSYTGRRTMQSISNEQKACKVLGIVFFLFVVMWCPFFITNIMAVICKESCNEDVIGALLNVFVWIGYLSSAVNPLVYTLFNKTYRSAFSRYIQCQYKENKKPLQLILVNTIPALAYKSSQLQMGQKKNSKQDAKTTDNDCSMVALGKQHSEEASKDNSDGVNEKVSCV
Structure (SMILES),"activity, negative = inhibition",Potency
N[C@@H](CCC(=O)O)C(=O)O,6.4% (inactive),
Oc1c(I)cc(Cl)c2cccnc12,,inactive
CCCCCOC(=O)c1ccc(O)cc1,,9.54 µM (active)
C=C(C)C(=O)OCCCCCCCCCCCCCCCCCC,-3.48% [at 12.7 µM] (inactive),
COc1cc(NCc2ccc3nc(N)nc(N)c3c2C)cc(OC)c1OC,9.89% [at 28.5 µM] (inactive),
CCc1ccccc1,58.5% (inactive),
CCCCC(CC)CN=C(N)NC(N)=NCCCCCCN=C(N)NC(N)=NCC(CC)CCCC (stereo not given),,18.3 µM (active)
CCCCCCCCCCCCCOC(=O)CCSCCC(=O)OCCCCCCCCCCCCC,1.85% [at 12.7 µM] (inactive),
CCCCCCCC#N,-1.5% (inactive),
CCCC(=O)OC(C)(C)Cc1ccccc1,18% (inactive),
COc1cc(C(C)C)c2c(c1)S(=O)(=O)N(COc1cc(=O)n3cccc(OCCN4CCCCC4)c3n1)C2=O,4.6% [at 12.7 µM] (inactive),
CCN(CC)c1ccc2c(c1)Oc1cc(N(CC)CC)ccc1C21OC(=O)c2ccccc21,215% [at 28.5 µM] (inactive),
CC(C)=CCCC(C)CC(=O)O (stereo not given),0.622% (inactive),
CN1CCN(C)CC1,0.578% (inactive),
O=CO,0.711% [at 5.62 µM] (inactive),
C[C@H](CCC(=O)O)[C@H]1CC[C@H]2[C@@H]3C(=O)C[C@@H]4CC(=O)CC[C@]4(C)[C@H]3CC(=O)[C@]12C,72.4% [at 28.5 µM] (inactive),
O=c1cc(-c2ccc(O)cc2)oc2cc(O)cc(O)c12,,inactive
CCc1ccc(C)cc1,7.4% (inactive),
C=Cc1ccc(C(C)(C)C)cc1,-1.87% (inactive),
c1cc(CCCc2ccncc2)ccn1,6.8% (inactive),

Structure (SMILES),"activity, negative = inhibition",Potency
COP(=O)(O)OP(=O)(O)OC,-10.2% (inactive),
Oc1cc2ccccc2c2ccccc12,-23.2% (inactive),
FB(F)F,-0.305% (inactive),
O=C1C=CC(=O)N1c1ccc(Cc2ccc(N3C(=O)C=CC3=O)cc2)cc1,,37.5 µM (active)
CC(C)OC(=O)c1cc(C(=O)OC(C)C)cc([N+](=O)[O-])c1,46.5% (inactive),
CO/N=C(/C(=O)N[C@@H]1C(=O)N2C(C(=O)[O-])=C(C[n+]3ccn4ncccc43)CS[C@H]12)c1nsc(N)n1,4.49% [at 28.5 µM] (inactive),
CC1(O)CSC(C)(O)CS1 (stereo not given),-0.817% (inactive),
Cc1c(-c2cccnc2)c2ccccc2n1CCCCC(=O)O,-2.28% (inactive),
COC(=O)c1cc(Cl)ccc1[N+](=O)[O-],-0.925% (inactive),
Cc1cc2nc3ccc(=[N+](C)C)cc-3sc2cc1N,2.16% [at 28.5 µM] (inactive),
Cn1c(=O)c2c(ncn2CCO)n(C)c1=O,-19.5% [at 28.5 µM] (inactive),
CN(C)c1ccc(O)c2c1C[C@H]1C[C@H]3[C@H](N(C)C)C(=O)C(C(N)=O)=C(O)[C@@]3(O)C(=O)C1=C2O,,inactive
CC(=O)OC(C(=O)c1ccccc1)c1ccccc1 (stereo not given),,0.0011 µM (active)
CCN1CCC[C@H]1CNC(=O)c1c(OC)ccc(Br)c1OC,8.18% [at 28.5 µM] (inactive),
NC(=O)c1nc(-c2cccc(-c3cc(F)ccc3OCC(F)(F)C(F)(F)F)c2)n[nH]1,-14.9% (inactive),
COC(=O)C1=C(C)NC(C)=C(C(=O)OCCCN2CCC(c3ccccc3)(c3ccccc3)CC2)C1c1cccc([N+](=O)[O-])c1 (stereo not given),-1.85% [at 28.5 µM] (inactive),
CC(=O)SCC(CC(=O)c1ccc(C)cc1)C(=O)O (stereo not given),37.1% [at 28.5 µM] (inactive),
COC(Cc1ccccc1)OC,13.4% (inactive),
CC(=O)c1ccc2c(c1)[C@H](NC(=O)c1ccc(F)cc1)[C@@H](O)C(C)(C)O2,3.91% (inactive),
CCCOc1ccc2c(c1)CC[C@@H]1[C@@H]2CC[C@]2(C)C(OC)CC[C@@H]12 (stereo not given in full),9.72% [at 28.5 µM] (inactive),
